From PubChem BioAssay
Calls of active or inactive are those of the source.

Columns and labels:
[1] = molecular target: Albumin (Bos taurus) (UniProt P02769); test: bovine serum albumin binders on microarray, profiling panel, artefact control for SMM control protein annotation, biochemical, small-molecule microarray, Alexa647 label, 635/667 nm fluorescence (AID 1118); settings: BSA-A647 binding, fluorescence 635 nm, higher = more signal;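 note: score merges 667 nm emission intensity and signal-to-noise per printed compound spot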
Sequence of Albumin (Bos taurus) (P02769 whole entry, looked up): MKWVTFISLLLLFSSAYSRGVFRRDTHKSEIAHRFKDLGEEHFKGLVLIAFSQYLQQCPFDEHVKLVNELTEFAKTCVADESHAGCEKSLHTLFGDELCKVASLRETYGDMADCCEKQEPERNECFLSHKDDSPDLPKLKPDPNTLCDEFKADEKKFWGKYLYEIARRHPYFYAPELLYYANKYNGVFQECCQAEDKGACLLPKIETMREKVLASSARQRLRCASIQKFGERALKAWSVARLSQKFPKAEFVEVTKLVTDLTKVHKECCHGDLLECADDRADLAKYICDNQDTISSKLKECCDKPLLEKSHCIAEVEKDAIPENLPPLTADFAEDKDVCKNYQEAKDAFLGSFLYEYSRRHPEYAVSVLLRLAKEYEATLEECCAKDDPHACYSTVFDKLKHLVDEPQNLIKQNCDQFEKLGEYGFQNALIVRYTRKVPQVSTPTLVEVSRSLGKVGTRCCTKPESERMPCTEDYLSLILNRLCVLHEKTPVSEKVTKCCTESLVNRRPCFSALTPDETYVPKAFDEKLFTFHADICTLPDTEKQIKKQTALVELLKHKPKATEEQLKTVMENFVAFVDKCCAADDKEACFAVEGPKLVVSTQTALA

[2] = small-molecule microarray binders of probe aXIP, primary screen, biochemical, NeuroSMM set, 635/667 nm fluorescence (AID 1119); settings: higher = more signal, called active from +8 up or from −8 down;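 note: probe is the protein aXip251-270 applied at 1 µg/mL to compound-printed slides; binding of probe to printed compounds measured as 667 nm fluorescence plus signal to noise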
[3] = small-molecule binders of probe aNOTCH3, primary screen, biochemical, small-molecule microarray, 635/667 nm fluorescence (AID 1120); settings: higher = more signal;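 note: probe is a biotin-tagged antibody raised against NOTCH3 rather than NOTCH3 protein; score merges spot fluorescence near 667 nm with spot signal to noise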
[4] = small-molecule binders of probe aNOTCH2, primary screen, biochemical, small-molecule microarray, 635/667 nm fluorescence (AID 1121); settings: higher = more signal;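 note: score merges feature fluorescence read at 667 nm with its signal to noise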
[5] = molecular target: Carbonic anhydrase 2 (Homo sapiens) (UniProt P00918); test: CAII small-molecule binders, profiling panel, biochemical, small-molecule microarray, Alexa647-labelled CAII (AID 1122); settings: CAII-A647 binding fluorescence, higher = more signal
[6] = COS7 lysate on small-molecule microarray, probe aHis, 635 nm (AID 1123); settings: COS7 cell lysate, fluorescence, higher = more signal;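 note: z-score combines 667nm fluorescence intensity with signal-to-noise per printed compound spot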
[7] = compound binding in COS7 lysate, probe aLAP1, primary screen, cell lysate, small-molecule microarray (AID 1124); settings: probe aLAP1, fluorescence, higher = more signal;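 note: lysate comes from COS7 cells expressing LAP1 and is applied at 0.3 µg/mL; score merges spot fluorescence near 667 nm with signal-to-noise over triplicate slides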
[8] = tested on: Sam68 (KHDRBS1); test: Sam68 small-molecule binders, primary screen, biochemical, small-molecule microarray, 635 nm fluorescence (AID 1125); settings: small-molecule microarray binding, higher = more signal;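 note: score merges 667 nm channel intensity with signal to noise over triplicate slides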
[9] = tested on: Chordin-like protein 2 (CHRDL2); test: CHRDL2 small-molecule binders, primary screen, biochemical, small-molecule microarray, 635 nm fluorescence (AID 1126); settings: small-molecule microarray binding, fluorescence 635 nm; higher = more signal;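 note: printed compound slides probed with Chrdl2 protein at 4 µg/mL for 1 h at 4 C; score merges 667 nm emission intensity with signal to noise over three replicate slides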
[10] = molecular target: Concanavalin-A (Canavalia ensiformis) (UniProt P02866); test: ConA small-molecule binders, primary screen, artefact control for SMM control protein annotation, biochemical, small-molecule microarray, Alexa647 label, 635 nm (AID 1127); settings: ConA-A647 binding fluorescence, higher = more signal;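 note: z combines 667 nm emission intensity with signal-to-noise across three replicate slides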
Sequence of Concanavalin-A (Canavalia ensiformis) (P02866 whole entry, looked up): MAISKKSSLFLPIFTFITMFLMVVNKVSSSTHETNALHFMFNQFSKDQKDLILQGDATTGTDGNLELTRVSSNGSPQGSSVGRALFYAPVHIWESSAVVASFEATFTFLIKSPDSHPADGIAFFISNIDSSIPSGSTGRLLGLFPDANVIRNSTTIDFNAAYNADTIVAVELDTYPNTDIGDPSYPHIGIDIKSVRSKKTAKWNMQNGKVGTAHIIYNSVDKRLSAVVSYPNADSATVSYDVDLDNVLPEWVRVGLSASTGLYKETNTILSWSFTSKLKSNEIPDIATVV

COC(=O)[C@@]1(Cc2ccccc2CN=[N+]=[N-])N=C(c2ccc(OCCCO)cc2)O[C@H]1c1ccccc1CN=[N+]=[N-]
composite z-score [1]: -0.747
composite Z-score [2]: -0.221 (inactive)
composite z-score [3]: -0.15
composite z-score [4]: -0.101
composite z-score [5]: 0.885
composite z-score [6]: 1.77
composite z-score [7]: 0.017
composite z-score [8]: -0.63
composite z-score [9]: -1.42
composite z-score [10]: 0.114

O=C1C[C@@](C(=O)NCc2ccccc2)(c2ccc([N+](=O)[O-])cc2)[C@@H](c2ccc(CO)cc2I)N1CC12CC3CC(CC(C3)C1)C2
composite z-score [1]: 0.59
composite Z-score [2]: -0.0102 (inactive)
composite z-score [3]: -0.223
composite z-score [4]: -0.14
composite z-score [5]: 0.721
composite z-score [6]: 2.25
composite z-score [7]: 0.0884
composite z-score [8]: 1.21
composite z-score [9]: 0.542
composite z-score [10]: 0.999

C[C@]1(C(=O)O)c2ccccc2C(=O)N(Cc2ccc(OC(F)(F)F)cc2)[C@H]1c1ccc(CO)cc1
composite z-score [1]: 0.12
composite Z-score [2]: 0.219 (inactive)
composite z-score [3]: -0.104
composite z-score [4]: 0.109
composite z-score [5]: 0.73
composite z-score [6]: 1.61
composite z-score [7]: 0.902
composite z-score [8]: -0.0536
composite z-score [9]: -0.758
composite z-score [10]: -0.783

Cc1ccccc1C(O)C1C=CC2C(=O)NC(=O)C2N1Nc1ccc(Cl)cc1Cl (stereo not given)
composite z-score [1]: 0.709
composite Z-score [2]: 1.42 (inactive)
composite z-score [3]: -0.0653
composite z-score [4]: -0.0453
composite z-score [5]: 0.558
composite z-score [6]: 2.4
composite z-score [7]: 1.1
composite z-score [8]: 0.965
composite z-score [9]: 0.291
composite z-score [10]: 0.814

C=C(/C(=C/C[C@@H](OC(=O)c1ccncc1)c1cccc(OCCO)c1)c1cnc2ccccc2c1)C(C)C
composite z-score [1]: 0.701
composite Z-score [2]: 0.414 (inactive)
composite z-score [3]: 0.178
composite z-score [4]: -0.0689
composite z-score [5]: 0.976
composite z-score [6]: 1.69
composite z-score [7]: 1.38
composite z-score [8]: 1.21
composite z-score [9]: 1.24
composite z-score [10]: 1.2

C=C(COC)/C(=C/C[C@H](OC(C)=O)c1cccc(OCCO)c1)c1cnc2ccccc2c1
composite z-score [1]: 0.497
composite Z-score [2]: 0.0575 (inactive)
composite z-score [3]: 0.0556
composite z-score [4]: -0.0817
composite z-score [5]: 0.917
composite z-score [6]: 0.109
composite z-score [7]: 0.267
composite z-score [8]: 1.24
composite z-score [9]: 1.35
composite z-score [10]: 1.05

CN(C)C(=O)[C@@]1(Cc2ccccc2N=[N+]=[N-])N=C(c2ccc(OCCCO)cc2)O[C@H]1c1ccccc1
composite z-score [1]: 0.897
composite Z-score [2]: 2.37 (inactive)
composite z-score [3]: 0.484
composite z-score [4]: 0.369
composite z-score [5]: 0.681
composite z-score [6]: 2.76
composite z-score [7]: 1.13
composite z-score [8]: 1.31
composite z-score [9]: -0.699
composite z-score [10]: 1.18

C=CCOC(=O)[C@H]1[C@@H]2C(=O)O[C@@H](c3ccccc3)[C@@H](c3ccccc3)N2[C@@H](c2ccc(OCCOC(=O)[C@H]3C[C@H]4C(=O)N[C@@H](CCCCNC(C)=O)C(=O)N4[C@H]3c3cccc(OCCO)c3)cc2)[C@]12C(=O)Nc1ccc(I)cc12
composite z-score [1]: -0.371
composite Z-score [2]: 1.97 (inactive)
composite z-score [3]: -0.366
composite z-score [4]: -0.354
composite z-score [5]: 0.605
composite z-score [6]: 1.47
composite z-score [7]: 0.353
composite z-score [8]: 1.25
composite z-score [9]: 0.736
composite z-score [10]: 1.12

COc1ccc(C(O)C2C=CC3C(=O)N(c4ccccc4)C(=O)C3N2Nc2ccccc2)cc1 (stereo not given)
composite z-score [1]: 1.01
composite Z-score [2]: -0.135 (inactive)
composite z-score [3]: 0.331
composite z-score [4]: -0.0501
composite z-score [5]: 0.781
composite z-score [6]: 2.89
composite z-score [7]: 0.326
composite z-score [8]: 1.17
composite z-score [9]: -0.154
composite z-score [10]: 1.14

CC(C)CNC(=O)[C@@H]1c2ccccc2C(=O)N(C2CCCCC2)[C@H]1c1ccc(CO)cc1
composite z-score [1]: -0.183
composite Z-score [2]: 1.32 (inactive)
composite z-score [3]: -0.159
composite z-score [4]: -0.118
composite z-score [5]: 0.694
composite z-score [6]: 2.44
composite z-score [7]: -0.264
composite z-score [8]: 0.369
composite z-score [9]: -0.718
composite z-score [10]: -0.0374

O=C1C2C=CC(C(O)c3ccc4c(c3)OCO4)N(Nc3ccccc3)C2C(=O)N1c1ccccc1 (stereo not given)
composite z-score [1]: 1.01
composite Z-score [2]: 0.348 (inactive)
composite z-score [3]: 0.345
composite z-score [4]: 0.0247
composite z-score [5]: 0.468
composite z-score [6]: 2.43
composite z-score [7]: 0.247
composite z-score [8]: 1.29
composite z-score [9]: -0.0766
composite z-score [10]: 1.13

COCCOC(=O)N1C(=O)[C@@]2(c3ccccc31)[C@H](c1ccc(OCCO)cc1)N1[C@H](c3ccccc3)[C@H](c3ccccc3)OC(=O)[C@H]1[C@@H]2C(=O)N1CCCCCCC1
composite z-score [1]: 0.915
composite Z-score [2]: 7.84 (inactive)
composite z-score [3]: 2.31
composite z-score [4]: 1.18
composite z-score [5]: 1.08
composite z-score [6]: 5.33
composite z-score [7]: 1.22
composite z-score [8]: 1.35
composite z-score [9]: 1.7
composite z-score [10]: 1.24

O=C(O)[C@H]1C[C@H]2C(=O)N[C@@H](Cc3ccccc3)C(=O)N2[C@H]1c1cccc(OCCO)c1
composite z-score [1]: -1.09
composite Z-score [2]: 0.309 (inactive)
composite z-score [3]: 0.182
composite z-score [4]: -0.0609
composite z-score [5]: 0.634
composite z-score [6]: 0.26
composite z-score [7]: -0.0699
composite z-score [8]: 1.05
composite z-score [9]: 1.01
composite z-score [10]: 0.95

COCCOC(=O)N1C(=O)[C@@]2(c3cc(C#CC4(O)CCCCCC4)ccc31)[C@H](c1ccc(OCCO)cc1)N1[C@H](c3ccccc3)[C@H](c3ccccc3)OC(=O)[C@H]1[C@@H]2C(=O)Nc1nc2ccccc2s1
composite z-score [1]: 0.729
composite Z-score [2]: 0.526 (inactive)
composite z-score [3]: 0.5
composite z-score [4]: -0.0009
composite z-score [5]: 0.161
composite z-score [6]: 0.804
composite z-score [7]: 0.388
composite z-score [8]: 1.3
composite z-score [9]: 0.58
composite z-score [10]: 1.11

COCCOC(=O)N1C(=O)[C@@]2(c3cc(C#Cc4ccc(OC)cc4)ccc31)[C@H](c1ccc(OCCO)cc1)N1[C@H](c3ccccc3)[C@H](c3ccccc3)OC(=O)[C@H]1[C@@H]2C(=O)Nc1nc2ccccc2s1
composite z-score [1]: 0.862
composite Z-score [2]: -0.436 (inactive)
composite z-score [3]: -0.0967
composite z-score [4]: 0.0402
composite z-score [5]: 0.309
composite z-score [6]: 1.3
composite z-score [7]: 0.176
composite z-score [8]: 1.29
composite z-score [9]: -0.122
composite z-score [10]: 1.13

COc1ccc([Si](C)(C)[C@H]2[C@H](CCO)O[C@@]3(C(=O)N(Cc4ccc(N5C(=O)c6ccccc6Oc6ccccc65)cc4)c4ccccc43)[C@@H]2C)cc1
composite z-score [1]: -0.0162
composite Z-score [2]: -0.291 (inactive)
composite z-score [3]: -0.0212
composite z-score [4]: -0.204
composite z-score [5]: 0.0539
composite z-score [6]: 0.648
composite z-score [7]: -0.299
composite z-score [8]: -0.652
composite z-score [9]: -0.348
composite z-score [10]: -0.352

CC(C)C[C@@H]1NC(=O)[C@@H]2C[C@H](C(=O)NCCCCCC[N+](C)(C)C)[C@H](c3cccc(OCCO)c3)N2C1=O
composite z-score [1]: -0.391
composite Z-score [2]: 0.0931 (inactive)
composite z-score [3]: -0.0311
composite z-score [4]: -0.128
composite z-score [5]: 0.511
composite z-score [6]: 2.37
composite z-score [7]: 0.241
composite z-score [8]: 0.584
composite z-score [9]: 0.562
composite z-score [10]: 0.644

COc1ccc([Si](C)(C)[C@H]2[C@H](CCO)O[C@@]3(C(=O)N(Cc4ccccc4)c4ccc(N5CCOC5=O)cc43)[C@@H]2C)cc1
composite z-score [1]: 0.711
composite Z-score [2]: -0.326 (inactive)
composite z-score [3]: 0.0311
composite z-score [4]: -0.149
composite z-score [5]: 0.299
composite z-score [6]: 0.644
composite z-score [7]: -0.174
composite z-score [8]: 0.832
composite z-score [9]: 0.524
composite z-score [10]: 1.15

CCC(CC)C(O)C1C=CC2C(=O)N(c3ccccc3)C(=O)C2N1Nc1ccc([N+](=O)[O-])cc1 (stereo not given)
composite z-score [1]: 1.01
composite Z-score [2]: 1.13 (inactive)
composite z-score [3]: 0.443
composite z-score [4]: 0.125
composite z-score [5]: 0.573
composite z-score [6]: 1.72
composite z-score [7]: 1.35
composite z-score [8]: 1.3
composite z-score [9]: -0.0998
composite z-score [10]: 1.05

COc1ccc(C#Cc2ccc3c(c2)[C@]2(C(=O)N3)[C@H](c3ccc(OCCO)cc3)N3[C@H](c4ccccc4)[C@H](c4ccccc4)OC(=O)[C@H]3[C@@H]2C(=O)N2CCc3cc(OC)c(OC)cc3C2)cc1
composite z-score [1]: 0.0867
composite Z-score [2]: -0.487 (inactive)
composite z-score [3]: 0.233
composite z-score [4]: -0.23
composite z-score [5]: 0.438
composite z-score [6]: 2.04
composite z-score [7]: 0.216
composite z-score [8]: 1.12
composite z-score [9]: 0.704
composite z-score [10]: 1.09

C=CCC(OC(C)=O)[C@@H]1[C@@H](N(Cc2cccc3ccccc23)C(=O)c2ccc(-c3ccccc3)cc2)c2cc(OCCCO)ccc2N1C(=O)c1ccc(-c2ccccc2)cc1 (stereo not given in full)
composite z-score [1]: -0.0811
composite Z-score [2]: -0.646 (inactive)
composite z-score [3]: -0.0647
composite z-score [4]: -0.0294
composite z-score [5]: 0.255
composite z-score [6]: 0.384
composite z-score [7]: 0.205
composite z-score [8]: -0.225
composite z-score [9]: -0.046
composite z-score [10]: -0.441

COCCOC(=O)N1C(=O)[C@@]2(c3cc(C#CCC(C(=O)OC)C(=O)OC)ccc31)[C@H](c1ccc(O)cc1)N1[C@H](c3ccccc3)[C@H](c3ccccc3)OC(=O)[C@H]1[C@@H]2C(=O)NC[C@H](O)c1ccccc1
composite z-score [1]: 0.781
composite Z-score [2]: 0.7 (inactive)
composite z-score [3]: -0.196
composite z-score [4]: -0.14
composite z-score [5]: 0.63
composite z-score [6]: 2.2
composite z-score [7]: 0.588
composite z-score [8]: 0.296
composite z-score [9]: -0.282
composite z-score [10]: 1.07
